Laboratory results taken from PubChem BioAssay AID1671188 (National Center for Advancing Translational Sciences (NCATS), 2021).
Several values for one entry are separate records, joined by “and”; a condition that tells them apart may be missing. Equal entries are not always repeated. In all, about 100,000 compounds went through this assay and about 250 (0.25%) were called active. Another 7% or so got no clear call; they are omitted. Calls come from the whole dose curve; as a rule, active = well fitted inhibition curve with a large enough effect; inconclusive = small, poorly fitted or top-dose-only effect; inactive = flat fitted curve, though single readings scatter. Shown is part of a subset that was picked to be rich in actives. Some compounds were tested as several samples or in several runs, with calls that do not always agree.

Target: Alanine aminotransferase 2 (Homo sapiens) (UniProt Q8TD30)
Test: Primary qHTS assay for inhibitors of Glutamate pyruvate transaminase 2 (GPT2); note: nearly all actives have a fitted effect of over 60% in size
Conditions: Recombinant GPT2, coupled pyruvate oxidase/HRP Amplex Red fluorescence; series mostly up to 57.7 µM; activity change, negative = inhibition: at the top concentration
Protocol: Assay Provider: Zhenghe John Wang Ph.D.
Case Western Reserve University, Cleveland OH
Glutamate pyruvate transaminase 2 (GPT2) catalyzes the reversible transamination of glutamate and pyruvate to provide a-ketoglutarate and alanine. We have optimized an assay for GPT2 enzymatic activity that couples pyruvate formation to detection of fluorescence using an established pyruvate oxidase/horseradish peroxidase / Amplex Red system.
Screening conditions were 250uM a-KG, 2mM L-alanine, and 10ng/uL GPT2 in […] of solution; 10uL of Amplex reaction mix (outlined below) were added so that final concentrations of Amplex reagents in 50uL were 0.2mM ThPP, 0.2U/mL PO and HRP, and 50uM Amplex.
NOTE: The volume of GPT2 in the system depends on the activity of it. The activity is different every batch. You need to test the activity before the assay. For full plate assay with automation, plate 20uL of GPT2 buffer to pin into, then add 10uL of GPT2 dilution followed immediately by 10uL of substrate dilution. 2 Columns of the plate were devoted to GPT2 buffer ([…] PH7.5, 0.0001% Tween) + 50uM AOA (known GPT2 inhibitor) to serve as a positive control. Complete the assay as normal. Amplex-red buffer: […] PH7.5, 1 mM EDTA, 1 mM MgCl2.
1. Combine a-KG and L-alanine at desired concentrations and incubate for at least 10 minutes at 37C. Stocks of L-alanine and a-KG are diluted in distilled water. However, the stocks were diluted in GPT2 buffer for the assay.
2. Prepare GPT2 dilution at the desired concentration in GPT2 buffer.
3. Plate 40uL of GPT2 dilution with 40uL of substrate dilution and let incubate for 30 minutes at room temperature.
4. Add 20uL of Amplex reaction mix prepared as follows: 1.5uL 200U/mL Horseradish Peroxidase, 200mM Thiamine Pyrophosphate, 200U/mL Pyruvate Oxidase; 7.5uL 10mM Amplex Red; 288uL Amplex Buffer.
5. Incubate for 30 minutes at room temperature in the dark, then image using AM_Amplex_Fluorescence on plate reader nearest the window.
% is set by controls: 0 for no effect and ±100 for the full control effect; potency is the fitted concentration of half-maximal effect.

Sequence of Alanine aminotransferase 2 (Homo sapiens) (Q8TD30 whole entry, looked up): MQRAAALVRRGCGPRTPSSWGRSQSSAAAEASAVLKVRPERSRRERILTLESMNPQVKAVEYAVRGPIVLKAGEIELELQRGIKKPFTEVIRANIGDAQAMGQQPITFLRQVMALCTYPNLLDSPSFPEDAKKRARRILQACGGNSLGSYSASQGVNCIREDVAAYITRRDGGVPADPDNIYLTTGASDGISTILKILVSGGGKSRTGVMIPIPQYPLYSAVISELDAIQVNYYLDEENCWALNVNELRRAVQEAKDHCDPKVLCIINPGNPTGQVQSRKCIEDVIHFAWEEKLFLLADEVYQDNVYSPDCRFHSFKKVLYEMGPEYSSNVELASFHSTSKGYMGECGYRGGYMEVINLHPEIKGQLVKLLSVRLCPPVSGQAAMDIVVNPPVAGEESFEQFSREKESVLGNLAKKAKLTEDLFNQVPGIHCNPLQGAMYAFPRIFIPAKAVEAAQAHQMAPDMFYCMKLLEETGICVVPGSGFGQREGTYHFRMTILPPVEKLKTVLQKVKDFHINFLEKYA

Compound	outcome	activity change, negative = inhibition	Potency
Cc1ccncc1C(=O)N1CCC(Cn2c(C)cnc2-c2cccnc2)CC1	–	-12.9% (inactive)	–
Cc1ccc(S(=O)(=O)CCNC(=O)c2cc3n(n2)CCCNC3)cc1	inactive	–	–
C=CCNC(=O)C1N(C(C)C)C(=O)C12CCCC2 (configuration not stated)	–	–	inactive
O=C(CC1CCN(C(=O)c2ccco2)C1)N1CCOCC1 (configuration not stated)	–	-3.27% (inactive)	–
O=S(=O)(Cc1ccccc1)N1CC(c2nc(-c3ccncc3)no2)C1	–	2.41% (inactive)	–
CC(=O)N1C[C@@H]2CCCN3CCC[C@@H]([C@H]23)[C@H]1CCCC(=O)N1CCN(C2CCN(C)CC2)CC1	inactive	–	–
CN1CCN(C(C)(CN)c2ccccn2)CC1 (configuration not stated)	–	-8.19% [at 88.5 µM] (inactive)	–
CCOC(=O)C(C)Oc1cccn2c(=O)c(-c3cc(C)n(-c4cccc(F)c4)n3)c(C)nc12 (configuration not stated)	inactive	–	–
c1ccc2c(CN3CCC[C@H]3c3nc(-c4ccnc(N5CCOCC5)c4)no3)c[nH]c2c1	–	1.43% [at 88.5 µM] (inactive)	–
O=C(Cn1nc2c(cc1=O)CCCC2)NCCn1ccc2ccc(Cl)cc21	–	3.99% (inactive)	–
Cc1ccccc1-c1cn(C)c(=O)n2cc(CNc3ccccc3)nc12	inactive	–	–
Fc1cccc(C2CCCCCN2Cc2cn(-c3ccccc3)nn2)c1 (configuration not stated)	–	-3.5% [at 11.5 µM] (inactive)	–
COc1cccc(-c2ccc(CN3CCCC3C(=O)NCc3ccccc3Cl)cc2)c1 (configuration not stated)	–	2.51% (inactive)	–
O=C(CCc1nnn2c1CN(C(=O)NCc1ccc(F)cc1)CC2)N1CCOCC1	inactive	–	–
CC(C)c1ccc(CN2CCC3(CC2)COCCN3C(=O)c2ccc3[nH]ncc3c2)cc1	–	-10.3% [at 88.5 µM] (inactive)	–
COc1ccc(NC(=O)N2CCC(O)(c3csc(CN4CCc5ccccc5C4)n3)CC2)cc1	–	-11.3% (inactive)	–
COc1ccccc1CN1CC[C@@H](CO)N(C)c2ncccc2C1	–	-5.98% [at 88.5 µM] (inactive)	–
CCOC(=O)C1CCN(C(=O)c2nc3sccn3c2-c2ccc(OC)cc2)CC1	inactive [at 88.5 µM]	–	–
O=C(NCc1ccc(Cl)nc1)c1c[nH]c2cccnc12	–	4.28% [at 88.5 µM] (inactive)	–
CCCNC(=O)N1CCn2nnc(CCC(=O)N3CCOCC3)c2C1	–	0.613% (inactive)	–
COc1cccc(CN2C(=O)OC3(CCN(C(=O)c4scnc4C)CC3)C2(C)c2cccnc2)c1 (configuration not stated)	inactive	–	–
O=C(c1ccc(C(F)(F)F)cc1)N1CCN(c2ccnc3ccnn23)CC1	inactive	–	–
O=C(c1cnccn1)N1CCC(N2C(=O)C(OCC3CC3)C23CCOCC3)CC1 (configuration not stated)	–	-7.16% (inactive)	–
O=C1NCCOCCN(S(=O)(=O)c2cccs2)[C@@H]2CCCC[C@H]12	–	3.21% (inactive)	–
COc1ccccc1Cn1c(=O)c(C(=O)NCc2ccc(F)cc2)nc2cccnc21	inactive	–	–

Compound	outcome	activity change, negative = inhibition	Potency
Cc1noc(C)c1-c1cc2c(cc(C)n2C)c(NCCCn2ccnc2)n1	–	-9.58% [at 88.5 µM] (inactive)	–
CNC(=O)c1ccccc1Nc1nc(Nc2ccc3c(c2OC)CCC[C@@H](N2CCN(CCO)CC2)C3)ncc1Cl	–	2.02% (inactive)	–
O=C(C1COc2ccccc2O1)N1CCc2c(nc3cc(-c4ccccc4)[nH]n3c2=O)C1 (configuration not stated)	–	-6.07% (inactive)	–
COC1CN(c2ccc(C)cc2)C12CCN(C(=O)Cc1cccc(F)c1)CC2 (configuration not stated)	inactive	–	–
Cc1noc(C)c1[S+](=O)([O-])NC1CCN(Cc2ccc(-c3ccsc3)cc2)C1 (configuration not stated)	inactive	–	–
Cc1cc2ncc(C(=O)NCC3CC3)cn2n1	–	-7.15% [at 88.5 µM] (inactive)	–
CN1CCN(C(=O)c2ccc3oc(-c4ccncc4Cl)nc3c2)CC1	–	0.757% (inactive)	–
Cc1ccc(C(=O)N2CC(n3c(C)cnc3-c3ccccc3)C2)cn1	inactive	–	–
CCCNC(=O)N1CCCCC1c1nc(CCOc2ccc(F)cc2)no1 (configuration not stated)	–	-7.85% (inactive)	–
CCC(=O)N1CCCC(Cc2ncc(C)n2C(C)C)C1 (configuration not stated)	–	4.66% (inactive)	–
CCc1cccc2c(C(CC(=O)NCC(C)C)c3cccc(OC)c3)c[nH]c12 (configuration not stated)	inactive	–	–
Cc1ccccc1CN1CCc2ncc(C(=O)NCCOc3ccccc3)n2CC1	inactive [at 88.5 µM]	–	–
CN(C)C(=O)CCc1ccc2c(c1)CN(Cc1cn[nH]c1-c1ccc(F)cc1)CCO2	inactive	–	–
COc1ccc(-n2cccn2)c(CN2CCC3(CCNC(=O)CC3)CC2)c1	inactive	–	–
Cc1ccccc1CN1CCCn2nc(C)c(-c3cccnc3N3CCOCC3)c21	inactive	–	–
O=C(Cc1ccc(F)cc1)N1CCC(C(=O)N2CCC(c3nc4ncccc4[nH]3)CC2)C1 (configuration not stated)	–	1.34% (inactive)	–
O=C(NCCc1ccccc1)C1CN(C2CCCCC2)C(=O)N1 (configuration not stated)	inactive	–	–
Cc1cc(Nc2cc(N3CCN(C)CC3)nc(Sc3ccc(NC(=O)C4CC4)cc3)n2)n[nH]1	–	–	inactive and 27.3 µM (active)
CN1C[C@@H](C(=O)Nc2ccccc2)[C@H](C2CCNCC2)C1	inactive	–	–
COc1cccc(CN2C(=O)OC3(CCN(C(=O)C4CCC(OC)CC4)CC3)C2(C)c2cccnc2)c1 (configuration not stated)	inactive	–	–
COCCN1C(=O)CCC2(C(=O)NCc3cn[nH]c3C)CCCC=C12 (configuration not stated)	–	-8.64% (inactive)	–
O=C1[C@H]2CN(Cc3ccc(Cl)c(F)c3)C[C@H]2C(=O)N1CCc1ccccc1	inactive	–	–
CN(C)C(=O)NC1CCN(c2nc3ncccc3o2)CC1	inactive [at 88.5 µM]	–	–
CC(C)C(=O)NC1CCCc2c1[nH]c1c(Cl)cccc21 (configuration not stated)	–	-0.0645% (inactive)	–
CC[C@H]1CN(C(=O)NC(C)C)CC[C@H]1CC(=O)Nc1ccccc1	inactive [at 88.5 µM]	–	–

Compound	outcome	activity change, negative = inhibition	Potency
Cc1cccc(-c2cccc(CN3CCC(NC(=O)Cc4ccc(F)cc4)CC3)c2)c1	–	-5.21% (inactive)	–
NC(=O)c1cccc(-c2ncc3c(n2)OCCN(CC2CC2)C3=O)c1	inactive [at 88.5 µM]	–	–
O=C1COCC2(CN(c3ccc(C(F)(F)F)cn3)C2)CN1c1cccnc1	–	-31.6% [at 88.5 µM] (inactive)	–
Cc1ccc(NC(=O)C2CCc3nnc(C4CCN(C(=O)NC(C)(C)C)CC4)n32)cc1 (configuration not stated)	inactive	–	–
COc1ccc(C(=O)N2C[C@@H](Oc3cccnc3)C[C@H]2C(=O)N2CCOCC2)cc1	inactive	–	–
CN(C)CCNC(=O)c1cccnc1OC1CCNCC1	inactive	–	–
CN(CC1CCOCC1)C(=O)Nc1ccc(Cl)cc1	inactive	–	–
COc1cccc(N2C(=O)NC(=NC3CCCCC3)C23CCN(CC2CCCCC2)CC3)c1	–	-2.84% (inactive)	–
Cc1nc(-c2c3n(c(=O)n(Cc4ccc(F)c(F)c4)c2=O)CCCC3)no1	–	-0.648% (inactive)	–
O=C(c1ccccc1Cl)N1CCC2(CC1)NC(=O)N(c1cccc(Cl)c1)N2	–	-13.9% (inactive)	–
CN1CCC(N2CCC[C@H]2c2nc(-c3ccc(OC4CCCCC4)nc3)no2)CC1	–	1.89% [at 88.5 µM] (inactive)	–
O=C1C[C@H]2CC[C@@H](CN1)N2C(=O)c1csc2nc(-c3ccccc3Cl)cn12	inactive	–	–
O=C(C1CCCN(Cc2cccc(-c3ccc(F)cc3F)c2)C1)N1CCCCC1 (configuration not stated)	inactive	–	–
NC1(C(=O)NCCC2CCCN(Cc3ccc4occc4c3)C2)CC1 (configuration not stated)	inactive	–	–
COc1cccc(-c2cccc(C(=O)N3CCN(C(=O)Cc4ccc(F)cc4)CC3)c2)c1	–	-11.3% (inactive)	–
O=C(Nc1cccc(F)c1)N1CCC2(CC1)SCC(=O)N2Cc1ccco1	–	2.45% (inactive)	–
CNCC(O)c1ccc(O)c(O)c1 (configuration not stated)	–	–	6.31 µM (active)
Cc1ccc(CN2CCC3(CC2)CN(C2CCC2)CC3CO)o1 (configuration not stated)	inactive	–	–
O=[S+]([O-])(c1cccs1)N1CCN(c2nccc(Nc3ccccc3F)n2)CC1	–	4.45% (inactive)	–
O=C(c1ccc(C(F)(F)F)s1)N1CCCN(c2nnc3ccccn23)CC1	inactive	–	–
Cc1nc(C)c(C)c(N2CCCC(c3nccn3Cc3ccccc3)C2)n1 (configuration not stated)	–	1.46% (inactive)	–
COCc1cc(=O)n(CC(=O)Nc2cc(C)cc(C)c2)c(N2CCOCC2)n1	inactive	–	–
CCC(=O)Nc1cc(-c2ccccn2)nn1-c1ccccc1	inactive [at 88.5 µM]	–	–
COc1ccc(C(=O)N2CC[C@@H](CC(=O)O)[C@@H](CCN3C[C@@H]4C[C@H](C3)c3cccc(=O)n3C4)C2)cc1	–	-10.5% (inactive)	–
COCCN1C[C@H]2CN(C(=O)c3ccc(C(F)(F)F)cc3)CCN2C1=O	–	3.47% [at 88.5 µM] (inactive)	–

Compound	outcome	activity change, negative = inhibition	Potency
CC(=O)c1ccc(NC(=O)O[C@@H]2CO[C@H]3[C@@H]2OC[C@@H]3Nc2nccc(-c3ccco3)n2)cc1	–	-11.1% (inactive)	–
O=C(NCCn1ccc2ccc(Cl)cc21)C1CC(=O)N(c2n[nH]c3ccccc23)C1 (configuration not stated)	inactive	–	–
Cn1nccc1-c1cccc(-c2nc(N3CCOCC3)n(C)n2)c1	inactive	–	–
O=C(NCc1ccc(Cl)nc1)c1ccn2cncc2c1	inactive	–	–
CC1(C(=O)N2CCN(c3ccccn3)CC2)CCCc2cnc(Nc3cccnc3)nc21 (configuration not stated)	–	-3.53% [at 88.5 µM] (inactive)	–
COC(=O)[C@@H]1CN(C(=O)c2cccnc2)CCN1C(C)=O	inactive	–	–
CNC(=O)c1ccccc1Nc1nc(Nc2ccc(N3CCOCC3)cc2OC)ncc1Cl	–	–	10.9 µM (active) and 7.08 µM (active)
Cc1nc(C)c(C(=O)N2CCc3nnc([C@@H]4C[C@@H](O)CN4C(C)C)n3CC2)s1	–	-2.49% (inactive)	–
O=S(=O)(c1ccc(F)cc1)N1CCCC(Cc2noc(-c3ccccc3)n2)C1 (configuration not stated)	inactive	–	–
NC(=O)c1cccnc1N1CCN(CC2(O)CNCCOC2)CC1 (configuration not stated)	–	-3.06% (inactive)	–
Cc1ccc(C(=O)N2C[C@@H](Oc3ccccc3)C[C@H]2C(=O)N2CCCC2)cn1	–	-20.6% (inactive)	–
O=C(NCCc1ccccn1)C1CCCN(c2nc(-c3ccccc3)nc3c2CCC3)C1 (configuration not stated)	–	2.94% (inactive)	–
Cc1cc(Cl)ccc1S(=O)(=O)N1CCn2c(nn(CC3CC3)c2=O)C1	–	1.51% (inactive)	–
CCOC(=O)C1CCN(C(=O)c2ccc3nnc(Cc4ccc(Cl)cc4)n3c2)CC1	inactive	–	–
Cc1noc(C)c1S(=O)(=O)N1CCC(c2noc(-c3ccncc3)n2)C1 (configuration not stated)	inactive	–	–
O=C(Nc1ccccc1)N1CCCC(C(=O)N2CCCC(c3nc4ncccc4[nH]3)C2)C1 (configuration not stated)	inactive	–	–
O[C@@H]1C[C@@H](c2nc(-c3cccnc3)no2)N(Cc2cccs2)C1	–	-4.15% [at 88.5 µM] (inactive)	–
CN(C)[C@H]1CCCCN(CC2CCC(N)CC2)C1 (some centres not stated)	–	2.48% (inactive)	–
O=C1CC(c2noc(-c3cc(Cl)ccc3F)n2)CN1c1ccc(F)cc1 (configuration not stated)	inactive	–	–
N#Cc1ccc(CN2CCC3(Cc4ccccc4NC3=O)C2)cc1 (configuration not stated)	inactive [at 88.5 µM]	–	–
Cc1nn(C(=O)CCC(=O)N2CCC(CCOc3ccccc3)C2)c2ccccc12 (configuration not stated)	inactive	–	–
COc1ccc(C(=O)N(C)Cc2ccc(F)cc2)cc1	inactive	–	–
